Source: PubChem BioAssay (Tox21)
Results filed as inconclusive are left out. Active and inactive are the calls of the source. Calls follow the shape of the full dose curve.

Assay: qHTS assay to identify small molecule agonists of the NFkB signaling pathway - cell viability counter screen (AID 1159515); also: nearly all actives have a fitted effect of over 55% in size
Conditions: NFkB-bla ME-180 viability, CellTiter-Glo luminescence, 5 h; series mostly up to 61 µM
Source text: National Center for Advancing Translational Sciences [NCATS]
NIH Chemical Genomics Center [NCGC]
U.S. Environmental Protection Agency [EPA]
National Institutes of Environmental Health Sciences [NIEHS]
National Toxicology Program [NTP]
U.S. Food and Drug Administration [FDA]
Transcription factors and their stimulated target gene expression play pivotal roles across many cellular processes including responses to environmental stimuli. Proper regulation of associated pathways is critical to maintain cell health and function. Constitutive activation of transcription factor pathways has been implicated in tumors as it may block cellular functions such as apoptosis and lead to invasion and metastasis. One important transcription factor that stimulates gene expression in response to cytokines, UV radiation, and other stimuli is nuclear factor-kappa B (NFkB). To measure activation of the NFkB pathway, the CellSensor NFkB-bla ME-180 cell line (Life Technologies, Carlsbad, CA) that stably expresses beta-lactamase reporter gene under the regulation of a NF-kB response element was used. This assay allows measurement of the NFkB pathway activity induced by compounds in a ME-180 cell line. This system quantitates NF-kB activity using a FRET-based assay system where beta-lactamase expression disrupts FRET, allowing for fluorescent measurement of activity. This cell line has been used to screen the Tox21 10K compound library and to identify compounds that induce the NFkB pathway activity. The cytotoxicity of the Tox21 compound library against the NFkB-bla ME-180 cell line was tested in parallel by measuring cell viability using the CellTiter-Glo assay in the same wells.
Tox21 Assay Protocol Summary:
NFkB-bla ME-180 cells were dispensed at 2,000 cells/6 uL of assay medium per well into black wall/clear-bottom 1536-well plates using a Multidrop Combi (ThermoFisher Scientific, Waltham, MA) dispenser. After the assay plates were incubated at 37 C and 5% CO2 for an overnight, 23 nL of compounds dissolved in DMSO, positive controls or DMSO only was transferred to the assay plate by a Pintool station (Kalypsys, San Diego, CA). The assay plates were incubated at 37 C and 5% CO2 for 5 hr. One uL of LiveBLAzer B/G FRET substrate (Life Technologies) was added using a Flying Reagent Dispenser (Aurora Discovery, San Diego, CA) and the plates were incubated at room temperature for 1.5 hr. Fluorescence intensity (405 nm excitation, 460 nm and 530 nm emissions) was measured using an Envision plate reader (PerkinElmer, Shelton, CT). For cytotoxicity, 3 ul/well of CellTiter-Glo reagent was added into the assay plates using an FRD. After 30 min incubation at room temperature, the luminescence intensity was measured using a ViewLux plate reader (PerkinElmer).
With CCCCOC(=O)c1ccccc1C(=O)O the outcome was “inactive”.
In the case of CCN(CC)C(=O)[C@@H]1C=C2c3cccc4[nH]cc(c34)C[C@H]2N(C)C1, the outcome is reported as “inactive”.
In the case of CN1CCC(O)(c2ccc(F)cc2)C(C(=O)c2ccc(F)cc2)C1 (stereo not given), the outcome is reported as “inactive”.
In the case of CN/C(=N\[N+](=O)[O-])NCC1CCOC1 (stereo not given), the outcome is reported as “inactive”.
In the case of OCCSCSCCO, the outcome is reported as “inactive”.
With CCCCc1ccc(O)cc1 the outcome was “inactive”.
In the case of c1coc(-c2nc3ccccc3[nH]2)c1, the outcome is reported as “inactive”.
For CCCCP(CCCC)CCCC, the outcome was “inactive”.
For O=C(N[C@H]1CN2CCC1CC2)c1cc2ccoc2cn1, the outcome was “inactive”.
With CC(CCc1ccccc1)NC(C)C(O)c1ccc(O)cc1 (stereo not given) the outcome was “inactive”.
In the case of CCOC(=O)C(c1c(O)c2ccccc2oc1=O)c1c(O)c2ccccc2oc1=O, the outcome is reported as “inactive”.
In the case of COC(=O)c1ccccc1S(=O)(=O)NC(=O)Nc1nc(C)cc(C)n1, the outcome is reported as “inactive”.
In the case of CCOP(=O)(OCC)OP(=O)(OCC)OCC, the outcome is reported as “inactive”.
With CCCSP(=S)(OCC)Oc1ccc(Cl)cc1Cl (stereo not given) the outcome was “inactive”.
With CCOC(=O)C1(c2ccccc2)CCN(CCc2ccc(N)cc2)CC1 the outcome was “inactive”.
With Clc1ccccc1N1CCNCC1 the outcome was “inactive”.
In the case of CC1=C(C(=O)O)N2C(=O)[C@@H](N)[C@H]2SC1, the outcome is reported as “inactive”.
For CC1CN1P(=O)(N1CC1C)N1CC1C (stereo not given), the outcome was “inactive”.
For Cc1ncsc1CCCl, the outcome was “inactive”.
With CCCSC(=O)N(CCC)CCC the outcome was “inactive”.
With COC(=O)C(C)Oc1ccc(Oc2ccc(Cl)cc2Cl)cc1 (stereo not given) the outcome was “inactive”.
In the case of O=C(CCCN1CCC(n2c(=O)[nH]c3ccccc32)CC1)c1ccc(F)cc1, the outcome is reported as “inactive”.
With CCC1(c2ccccc2)C(=O)N=C(O)NC1=O (stereo not given) the outcome was “inactive”.
In the case of O=[N+]([O-])c1ccc2c3c(cccc13)CC2, the outcome is reported as “inactive”.
In the case of [As]#[In], the outcome is reported as “inactive”.
With C[N+](=O)[O-] the outcome was “inactive”.
In the case of CCOP(=S)(Oc1cnc(C(C)(C)C)nc1)OC(C)C (stereo not given), the outcome is reported as “inactive”.
With Fc1ccc(C2(Cn3cncn3)OC2c2ccccc2Cl)cc1 (stereo not given) the outcome was “inactive”.
In the case of CCC(C)(C)c1cc(-n2nc3ccccc3n2)c(O)c(C(C)(C)CC)c1, the outcome is reported as “inactive”.
In the case of CC(C)CC(N(C)C)C1(c2ccc(Cl)cc2)CCC1 (stereo not given), the outcome is reported as “inactive”.
For CCOP(=S)(OCC)SCSc1ccc(Cl)cc1, the outcome was “inactive”.
With O=C(O)C(Br)CBr (stereo not given) the outcome was “inactive”.
For CC(C)(C)OC(=O)c1ncn2c1[C@@H]1CCCN1C(=O)c1c(Br)cccc1-2, the outcome was “inactive”.
With OC(Cn1cncn1)(c1ccc(F)cc1)c1ccccc1F (stereo not given) the outcome was “inactive”.
With O=C(CCN1CC1)OCC(CO)(COC(=O)CCN1CC1)COC(=O)CCN1CC1 the outcome was “inactive”.
In the case of COc1ccc(C(=O)N2CCCC2=O)cc1, the outcome is reported as “inactive”.
In the case of O=C1OC(CCN2CCCCC2)OC1(c1ccccc1)c1ccccc1 (stereo not given), the outcome is reported as “inactive”.
For C#C[C@]1(O)C=C[C@H]2[C@@H]3CCC4=CC(=O)CC[C@@H]4[C@H]3CC[C@@]21CC, the outcome was “inactive”.
With CCOP(=S)(OCC)SCSP(=S)(OCC)OCC the outcome was “inactive”.
In the case of Nc1c(Br)cc([N+](=O)[O-])cc1[N+](=O)[O-], the outcome is reported as “inactive”.
